Shown is part of a subset that was picked to be rich in hits.
Six1-Eya2 blk: inhibitors of human Six1/Eya2 interaction; AlphaScreen GST-Six1/His-Eya2 binding, biochemical; active compounds read low; Q15475+O00167; hit rate 0.56% among 360,000; activity change, % (concentration not given with the values); AID 651725
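Compounds are tested against tagged Six1 and Eya2 proteins bridged by glutathione donor and nickel acceptor beads; after a one-hour incubation at 37 °C without light, AlphaScreen emission is recorded.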
CtBP-E1A inh: inhibitors of CtBP/E1A interaction | AlphaScreen GST-E1A/His-CtBP binding, 1536-well; active compounds read low | activity change, % (no concentration beside the values) | hit rate 0.49% among 340,000 | AID 651724
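Steps: dispense buffer (Tris pH 8.0, NaCl 300 mM, TCEP 1 mM, BSA, Tween 20); add 5X protein mix (GST-E1A, His-CtBP, 125 nM each); pin 23 nL compound; 2 h at 37 °C, dark; add 5X beads (50 ug/mL); 1 h; read.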
JMJD2E inh: blocks human JMJD2E demethylase activity; B2RXH2; JMJD2E catalytic domain, FDH-coupled NADH fluorescence (FDH is formaldehyde dehydrogenase); Potency, µM (series often up to 57.1 µM), for the others: at the top dose activity change, negative = inhibition, actives largely listed as inhibitors; hit rate 1.6% among 230,000; AID 2147; active = well fitted inhibition curve with a large enough effect, not every such curve was filed as active; inconclusive = small, poorly fitted or top-dose-only effect, or another doubt; inactive = no such curve, though single readings can be large or run the other way;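 note: potency is the fitted concentration of half-maximal effect; 0% = wells with enzyme and -100% = buffer wells without enzyme; nearly all actives have a fitted effect of over 50% in size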
Target sequence (B2RXH2 1-337 limits assumed): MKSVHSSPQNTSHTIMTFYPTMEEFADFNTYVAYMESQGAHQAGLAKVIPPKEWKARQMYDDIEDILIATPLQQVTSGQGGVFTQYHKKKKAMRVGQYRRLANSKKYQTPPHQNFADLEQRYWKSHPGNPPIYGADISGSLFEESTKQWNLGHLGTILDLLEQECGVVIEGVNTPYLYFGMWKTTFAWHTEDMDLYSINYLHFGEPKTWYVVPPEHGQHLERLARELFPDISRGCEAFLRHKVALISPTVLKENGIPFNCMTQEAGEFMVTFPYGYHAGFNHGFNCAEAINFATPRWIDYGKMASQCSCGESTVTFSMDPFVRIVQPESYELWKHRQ
L3MBTL1 inh: L3MBTL1 (human) inhibition; Q9Y468; AlphaScreen L3MBTL1–H3K9me1 peptide binding; Potency, µM (doses to about 57.1 µM), for inactives: at the highest dose activity, negative = inhibition, most hits filed as inhibitors; hit rate 0.66% among 230,000; AID 485360; active = well fitted inhibition curve with a large enough effect; inconclusive = small, poorly fitted or top-dose-only effect; inactive = no such curve, though single readings can be large or run the other way; note: potency is the fitted concentration of half-maximal effect; nearly all actives have a fitted effect of over 60% in size
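L3MBTL1 (50 nM) pre-complexed 30 min with biotinylated H3(1-15)K9me1 peptide (75 nM), then compounds added for 30 min at room temperature; AlphaScreen streptavidin donor/nickel chelate acceptor beads (10 ug/mL final) read after 30 min dark incubation.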
Numbers without * were called inactive; ? = inconclusive; . = no result given. Cut-off read from the data, not from the text of the source, unless noted: active = activity change below about -65%; inconclusive = mostly about -30% to -63%; inactive = weaker than that. Unless noted, % is set by controls: 0 for no effect and ±100 for the full control effect.

SMILES	Six1-Eya2 blk	CtBP-E1A inh	JMJD2E inh	L3MBTL1 inh
O=C1c2ccccc2-c2onc3ccc(N4CCCC4)c1c23	-68*	?	18µM*	?
C/C(=N\NC(=O)COc1ccccc1-c1ccccc1)c1ccccn1	-65*	-25	?	-2%
CN(C)c1ccc(N/C=C/C(=O)c2ccc(F)cc2)cc1	-23	-21	13µM*	-20%
CN(Cc1cccc(C(F)(F)F)c1)C(=O)[C@H]1O[C@@H](n2ccc(N)nc2=O)[C@H](O)[C@@H]1O	-5	3	.	.
Cc1cccc(N=C2NC(=O)/C(=C/C=C/c3ccco3)S2)c1	?	-4	?	?
N#C/C(=C\c1ccc(OCc2ccc(F)cc2)cc1)C(=O)Nc1cccc(C(=O)O)c1	1	2	-20%	.
O=C(Cn1cnc([N+](=O)[O-])n1)N/N=C/c1ccc(O)cc1O	-92*	-96*	?	.
CCC1=C2CC[C@H]3C(=O)N(CC(=O)OC)C(=O)[C@H]3[C@H]2[C@@]2(C)C(=O)N(Cc3ccccc3)C(=O)N2C1=O	.	.	9%	.
CN1CCN(C2CCN(Cc3ccc(O)c4ncccc34)CC2)CC1	.	.	.	14µM*
CCC(=O)Nc1c(OC(=O)CC)ccc2c(C)cc(=O)oc12	2	0	4µM*	-5%
COCCn1c(-c2ccccc2)cnc1N	-88*	?	7%	-14%
CCCCOc1cc(C(=O)NCCN(CC)CC)c2ccccc2n1	8	-4	32µM*	1%
O=c1c(O[C@@H]2O[C@H](CO)C(O)C2O)c(-c2ccc(O)c(O)c2)oc2cc(O)cc(O)c12 (stereo partly drawn)	-15	1	.	14µM*
CN1CCOc2ccc(S(=O)(=O)N3CCN(S(=O)(=O)c4c(F)cccc4F)CC3)cc21	.	.	.	9%
CCC(=O)c1c(NC(CC)CO)cc(C)oc1=O (stereo not drawn)	18	-3	-7%	.
O=C1SC(SCc2ccccc2)=N/C1=C\c1ccco1	-21	-4	-10%	.
COc1ccc(OC)c(NC(=O)CNC(=O)Cn2cnc3sc(C)cc3c2=O)c1	3	8	.	.
Cc1ccccc1NC(=O)NCCc1nc2ccccc2[nH]1	3	0	5%	4%
CC(C)CC(N)c1csc(Nc2ccc(C(=O)NCCCO)cn2)n1 (stereo not drawn)	-70*	-78*	.	.
CCn1c(/C=C/c2ccc(O)cc2)nc2ccccc2c1=O	-5	-16	.	-6%
CCOc1ccc(NC(=O)[C@@H]2CCC(=O)N2C2OC(=O)c3ccccc32)cc1 (stereo partly drawn)	8	4	.	7%
O=C(Nc1cc(S(=O)(=O)N2CCCC2)ccc1OCC(F)(F)F)c1ccncc1	-13	1	.	.
Cc1cc(-c2ccccc2)n(-c2ccccc2)n1	18	33	.	29%
Cc1sc2ccc3sccc3c2[n+]1C	4	3	14µM*	-7%
COc1cc(N2CCCC2)c(OC)cc1/C=C(/C#N)c1cccc(F)c1	-72*	?	-14%	.
SMILES	Six1-Eya2 blk	CtBP-E1A inh	JMJD2E inh	L3MBTL1 inh
N[C@H](Cc1ccc(O)c(O)c1)C(=O)O	.	.	18µM*	.
CC1(C)CCCN(C(=O)c2coc(=O)c(Br)c2)C1	?	10	?	6.3µM*
CCNC(=O)C1(C)CCN(C(=O)c2ccc(OC(F)F)cc2)C1 (stereo not drawn)	-18	-7	.	.
COc1ccc(C(=O)COC(=O)c2ccccc2O)c(OC)c1	6	9	.	8.9µM*
C=C(C(=O)OCC)C(=O)c1ccccc1	.	.	-3%	.
O=C(O)c1ccccc1C(=O)Nc1nccs1	3	0	-5%	8%
COc1cc(OC)cc(C(=O)NNC(=O)c2ccccn2)c1	-92*	-90*	?	-5%
CN(C)c1ccc(Cc2ccc(N(C)C)cc2)cc1	-92*	.	.	.
O=C(c1cc2nc(-c3ccco3)cc(C(F)(F)F)n2n1)N1CCCCCC1	7	0	?	15%
C[C@](N)(Cc1ccc(O)cc1)C(=O)O	.	.	-2%	.
CC[C@H](C)[C@@H](NC(=O)O[C@H]1C(=O)c2ccc(OC)cc2O[C@@H]1c1ccc2c(c1)OCO2)C(=O)OC	.	.	3%	.
CCOC(=O)c1sc(N=NC2=C(O)CCCC2=O)c(C(=O)OCC)c1C	?	2	?	3.5µM*
N#Cc1ccc(-c2nc3cc(Cl)ccc3c(=O)n2O)cc1	0	-17	.	.
CC1(C(=O)NS(=O)(=O)c2cccc(Cl)c2)CCN1C(=O)c1ccccc1 (stereo not drawn)	8	0	.	.
CC(Oc1cccc(F)c1)C(=O)Nc1ccc(N2CCOCC2)cc1 (stereo not drawn)	-1	-8	.	-11%
COc1ccc(-c2[nH]ncc2CNCC(C)(C)N2CCOCC2)cc1F	11	-1	0%	6%
CCCCC(=O)c1ccc(O)cc1	6	5	0%	.
COc1cc(NC(=O)COC(=O)CO/N=C(\C)c2ccc3c(c2)OCO3)cc(OC)c1OC	2	7	.	24%
CC(C)C(=O)c1ccc(O)c(O)c1	3	.	25µM*	3%
Cc1ccc(S(=O)(=O)NC(C)(C)C)cc1C(=O)OCC(=O)N1CCCC1=O	3	-1	.	3%
O=[N+]([O-])c1ccc(Sc2cccc3cccnc23)c([N+](=O)[O-])c1	-94*	-98*	10%	.
O=C(Cc1cnn(-c2ccccc2)c1)c1ccc(O)c(O)c1O	2	2	13µM*	.
CCCC(=O)NC(c1ccccc1Cl)c1ccc2cccnc2c1O (stereo not drawn)	-85*	?	.	3%
C[C@@H]1O[C@@H](Oc2c(-c3cc(O)c(O)c(O)c3)oc3cc(O)cc(O)c3c2=O)[C@H](O)[C@H](O)[C@H]1O	-21	-5	2.2µM*	?
COc1cccc(/C=N/NC(=S)Nc2cccc(C(=O)O)c2)c1O	-92*	-91*	28µM*	.
SMILES	Six1-Eya2 blk	CtBP-E1A inh	JMJD2E inh	L3MBTL1 inh
NC(=S)NN=Cc1ccc(-c2ccc(S(=O)(=O)Nc3ncccn3)cc2)o1	?	-3	.	28µM*
CC(=O)c1ccc(-c2ccc(C(=O)Nc3nc(-c4ccccn4)cs3)o2)cc1	-69*	-79*	.	-10%
C/C(=N\OCC(=O)N/N=C/c1ccccc1O)c1cccs1	?	-67*	22µM*	.
Cc1nc(N)sc1-c1csc(Nc2cccc(O)c2)n1	-69*	?	.	-1%
Cc1c(C(=O)O)c(O)cc2c1C(=O)c1c(O)c([C@H]3O[C@H](CO)[C@@H](O)[C@H](O)[C@H]3O)c(O)c(O)c1C2=O	.	.	7.9µM*	.
C/C(=N\NC(=O)c1ccc(N2CCCC2=O)cc1)c1ccc(O)cc1O	-27	0	.	.
S=C(Nc1ccc(Cl)cc1)Nc1cccc2cnccc12	-23	-6	14µM*	0%
CCCN(Cc1nnc(-c2cccs2)o1)C(=O)CN1C(=O)NC2(CCCCC2)C1=O	-1	-19	.	-2%
O=C(O)c1cccc2cccc(-c3c4ccc(=O)c(O)c-4oc4c(O)c(O)ccc34)c12	-76*	0	.	.

Screening data deposited in PubChem BioAssay by National Center for Advancing Translational Sciences (NCATS).
